# From PubChem BioAssay (NCI)
# This is part of a sample that, as a whole, favours compounds with a hit. Of some 83,000 tested, about 20% had one in any assay.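 48-hour exposure, single concentration, 96-well plates; percent growth endpoint where 0 means no net growth. Active: below 10.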 A number with no mark means an inactive call. Activity calls are given as the source filed them.
# Experiments:
# Assay in all cases: NCI-60 one-dose screen, 48 h (100 = growth as untreated, 0 = no growth, -100 = all killed)
# Conditions in all cases: 10 µM
# [1] = tested on: SR leukemia
# [2] = tested on: OVCAR-8 ovarian
# [3] = tested on: OVCAR-5 ovarian
# [4] = tested on: OVCAR-4 ovarian
# [5] = tested on: SK-OV-3 ovarian
# [6] = tested on: IGROV1 ovarian
# [7] = tested on: OVCAR-3 ovarian
# [8] = tested on: NCI/ADR-RES ovarian
# [9] = tested on: T-47D breast
# [10] = tested on: MDA-MB-435 melanoma
# [11] = tested on: SW-620 colon
# [12] = tested on: MCF7 breast
# [13] = tested on: HCT-116 colon
# [14] = tested on: HCC-2998 colon
# [15] = tested on: KM12 colon
# [16] = tested on: HS 578T breast
# [17] = tested on: BT-549 breast
Structure (SMILES),growth [1],growth [2],growth [3],growth [4],growth [5],growth [6],growth [7],growth [8],growth [9],growth [10],growth [11],growth [12],growth [13],growth [14],growth [15],growth [16],growth [17]
CCOC(=O)c1sc(NC(=O)c2cc(OC)c(OC)c(OC)c2)nc1C,79%,99.3%,108%,113%,152%,-10.1% (active),103%,103%,118%,102%,98.1%,87.5%,111%,57.4%,99.3%,–,–
O=C(c1ccccc1)C(Sc1ccccc1)c1ccccc1 (stereo not drawn),49.2%,86.8%,96%,78.7%,103%,83.8%,109%,82.7%,90.8%,107%,57.8%,94%,55.8%,87.8%,99.5%,100%,92.9%
COc1ccc(-c2csc(NC(=O)CO[N+](=O)[O-])n2)cc1,96.1%,96.1%,–,103%,108%,97.9%,101%,99.6%,57%,106%,103%,92.6%,–,105%,95.8%,104%,–
NC(N)=NS(=O)(=O)c1ccc(Nc2ccc3nnc(-c4ccncc4)n3n2)cc1,96.9%,96.7%,100%,103%,104%,113%,110%,105%,96.4%,110%,97.6%,91.3%,100%,99.1%,100%,99.6%,112%
CCOC(=O)[C@@H](Cc1ccccc1)NC(=O)c1[nH]c2ccc(Cl)cc2c(=O)c1C,61.3%,97.8%,106%,102%,100%,96.2%,111%,106%,87.1%,103%,96.3%,96.8%,65.2%,87.6%,97%,94.2%,108%
C/C=C\COc1cc(C)c(Cl)cc1Cl,107%,99.4%,108%,94.7%,112%,107%,116%,115%,105%,98%,96.2%,98.4%,110%,118%,109%,121%,126%
CN1/C(=C\C(I)C(I)C2=[N+](C)c3ccccc3C2(C)C)C(C)(C)c2ccccc21 (stereo not drawn),8.27% (active),7.15% (active),24.9%,21.6%,-8.39% (active),25%,13.3%,73%,-0.299% (active),11.8%,16.1%,4.83% (active),9.19% (active),12.6%,13.2%,42.8%,13.3%
O=C(O)c1cc(C(F)(F)F)cc(C(F)(F)F)c1,85.3%,106%,107%,108%,112%,114%,107%,107%,104%,104%,–,101%,99.8%,103%,105%,109%,105%
COc1ccc(-c2nnc(SC/C(=N\O)c3ccccc3)o2)cc1,100%,107%,108%,104%,87.9%,–,99.1%,91.2%,91.8%,106%,103%,104%,91.6%,94%,–,94%,100%
COc1ccc(-c2cc(/C=C3\C(=O)Nc4cc(Cl)ccc43)[nH]n2)cc1,19.3%,48.1%,69.4%,64.1%,28.8%,42.6%,-3% (active),9.42% (active),47.8%,-36.7% (active),19.9%,11.7%,26.2%,56.7%,19.2%,-4.18% (active),63.5%
CC(=O)/C(=C\c1ccc(Cl)cc1)c1ccccc1,6.01% (active),15.2%,51.5%,57.7%,39.1%,28.5%,-8.06% (active),30.7%,47.8%,-35.2% (active),25.6%,9.45% (active),5.06% (active),3.78% (active),10.1%,–,14.5%
Cc1nc(N)sc1Sc1nc2ccc(Cl)cc2c(=O)n1-c1ccc(Oc2ccccc2)cc1,-44.8% (active),75.2%,87.9%,40.9%,104%,101%,91.3%,69.9%,75.5%,88.1%,66.1%,87.4%,33.3%,74.1%,79.8%,81.9%,63.2%
CCOC(=O)/C(C#N)=C(/C)C1CC1,102%,107%,105%,104%,111%,121%,101%,111%,103%,106%,108%,101%,110%,112%,106%,–,107%
N#Cc1c(-c2ccccc2)nc(SCC(=O)N2CCOCC2)[nH]c1=O,90.1%,99.3%,103%,104%,90.7%,112%,110%,103%,93.4%,112%,106%,89.7%,99.9%,109%,114%,108%,88.2%
